CHX counter – Cycloheximide Counterscreen for Small Molecule Inhibitors of Shiga Toxin; cell reporter, cycloheximide protein synthesis inhibition counterscreen; max response, %; hit rate 12% among 300,000; AID 2314, 2010; in the data active means max response mostly above about 13%, no sharp cut-off; inactive means mostly below about 14%; further: read at 38.3 µM for the half of the compounds with a filed dose; 0% is about no effect
Shiga inhibitor – A qHTS for Small Molecule Inhibitors of Shiga Toxin | inhibition, % at 38.7 µM | Vero cells, Shiga toxin protein synthesis inhibition reporter | hit rate 9.2% among 290,000; in the data active means inhibition mostly above about 28%, no sharp cut-off; inactive means mostly below about 43%; further: 0% is about no effect
Pf growth 96h – Primary qHTS for delayed death inhibitors of the malarial parasite plastid, 96 hour incubation; P. falciparum luciferase reporter growth, 96 h; Potency, µM (top dose mostly 28.7 µM), for the others: at the highest dose activity change, negative = inhibition, actives largely listed as inhibitors; hit rate 6.9% among 320,000; AID 504834, 2011; further: potency means the concentration at half of the fitted maximal effect; on the % scale 0 is the no-effect control and ±100 the full control effect
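Two-generation exposure (96 h) targets delayed-death phenotype. Reporter parasites carrying integrated firefly luciferase, in red cells at 2% hematocrit and 0.05% parasitemia final, kept at 37 C, 5% CO2; luminescence loss indicates inhibition.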
Pf growth 48h – Primary qHTS for delayed death inhibitors of the malarial parasite plastid, 48 hour incubation | P. falciparum luciferase growth in erythrocytes, 48 h | Potency, µM (series often up to 28.7 µM), for inactives: at the highest dose activity change, negative = inhibition, most hits filed as inhibitors | hit rate 5.9% among 310,000 | AID 504832, 2011; further: potency means the concentration at half of the fitted maximal effect; on the % scale 0 is the no-effect control and ±100 the full control effect
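First compound was added to culture medium, then infected red cells at 0.1% parasitemia and 2% hematocrit (final). After incubation at 37 C under 5% CO2, luciferase detection reagent was dispensed and light output recorded.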
LmPK inhibitor – qHTS Assay for Inhibitors of Leishmania Mexicana Pyruvate Kinase (LmPK). purified LmPK, Kinase-Glo ATP luminescence, 1 h. Potency, µM (titrated, usually from 57.5 µM), without a hit: at the top dose activity change, negative = inhibition, most hits filed as inhibitors. hit rate 0.37% among 290,000. AID 1721, 2009; further: potency means the concentration at half of the fitted maximal effect; on the % scale 0 is the no-effect control and ±100 the full control effect
Target sequence (Q27686 whole entry, looked up): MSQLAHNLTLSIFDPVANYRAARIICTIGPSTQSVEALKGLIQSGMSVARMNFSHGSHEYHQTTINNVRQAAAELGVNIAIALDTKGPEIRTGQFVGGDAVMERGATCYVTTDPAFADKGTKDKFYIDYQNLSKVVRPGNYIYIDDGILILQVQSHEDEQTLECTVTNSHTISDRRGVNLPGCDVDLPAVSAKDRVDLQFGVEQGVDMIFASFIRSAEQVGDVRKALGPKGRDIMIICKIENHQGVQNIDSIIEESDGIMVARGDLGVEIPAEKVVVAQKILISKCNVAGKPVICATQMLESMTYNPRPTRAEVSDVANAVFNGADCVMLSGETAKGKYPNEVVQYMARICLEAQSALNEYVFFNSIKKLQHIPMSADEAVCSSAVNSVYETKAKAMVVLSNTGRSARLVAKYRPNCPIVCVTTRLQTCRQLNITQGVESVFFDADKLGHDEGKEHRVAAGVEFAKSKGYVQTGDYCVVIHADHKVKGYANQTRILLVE
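Kinase-Glo luminescence read after 1 h RT reaction of 0.1 nM LmPK with 0.5 mM PEP and 0.1 mM ADP. Activity scaled between uninhibited and enzyme-free controls.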
The depositor's hits bear a star; i = inactive; ? = inconclusive; · = not tested or not shown; + = active, no number; [ ] = another dose, or the depositor's remark. Most compounds without a hit are left out; they make up all but 22% or so of the library. Unless noted, the call rests on the fitted dose curve; in most records, active means well fitted inhibition curve with a large enough effect; inconclusive means small, poorly fitted or top-dose-only effect, or another doubt; inactive means no such curve, though single readings can be large or run the other way.

SMILES	CHX counter	Shiga inhibitor	Pf growth 96h	Pf growth 48h	LmPK inhibitor
CC(C)c1ccc(NC(=O)NCc2ccc3c(c2)OCO3)cc1	12.3	4.1	111.9%	6.8%	-5.7%
CCOC(=O)c1nc(Nc2ccc(Nc3ccccc3)cc2)c2ccccc2n1	2.5	14.7	?	?	10.0%
CC(C)OCCCNC(=O)c1ccc(Br)cc1	44.5*	83.3	200.1%	45.8%	-6.4%
O=C(c1cccc(Cl)c1)N1CCN(Cc2ccc3c(c2)OCO3)CC1	8.3	4.5	6.9%	?	-12.1%
C[C@@H]1CCCCCCCCC(=O)OCCN1C(=O)OC(C)(C)C	·	·	29.6%	27.1%	·
C/C=C1\COC(C(=O)NCc2ccccn2)(C(F)(F)F)C=C1C=C(C)C (stereo not drawn)	18.1	2.7	·	·	·
COc1ccc(-n2nc(C(=O)NCC(=O)NCc3cccc(F)c3)c3ccccc3c2=O)cc1Cl	-1.4	1.4	-0.1%	-24.1%	10.1%
CCN(c1ccc(NC(=O)COC(=O)CCc2cc(OC)c(OC)c(OC)c2)cc1)C(C)C	3.6	2.2	11.6%	-10.5%	-6.3%
O=C(CCl)N=c1sccn1Cc1cccc2ccccc12	17.6	15.9	1.47µM*	?	3.7%
O=C(C1CCN(Cc2cn[nH]c2-c2ccc(F)cc2F)CC1)N1CCOCC1	-2.8	-13.1	-12.0%	44.9%	-2.9%
CC(C)c1nc2cc(C(=O)NC(c3cccnc3)C(F)(F)F)ccc2o1 (stereo not drawn)	17.9*	23.7	?	10.3%	-8.3%
COc1ccc(Cc2noc(CN3CCN(Cc4cccc(Cl)c4)CC3)n2)cc1OC	10.9	12.1	8.28µM*	?	1.7%
Cc1ccccc1OCC(=O)Nc1ccncc1	1.8	39.9	-43.1%	-2.2%	-1.4%
CC(C)Sc1nc2c(cnn2-c2ccc(Cl)cc2)c(=O)[nH]1	-2.7	-12.6	0.5%	-68.1%[0.00184 µM]	-0.1%
COc1ccc(N2CCN(C(=O)c3cc4cc(Cl)ccc4[nH]3)CC2)cc1	19.2*	12.9	?	?	5.3%
O=C(C1CCCN(S(=O)(=O)c2cccc3nonc23)C1)N1CCN(c2cccc(Cl)c2)CC1 (stereo not drawn)	-1.9	-5.7	7.38µM*	·	-0.7%
Cc1ccc(C(=O)c2sc(Nc3ccccc3)c(C#N)c2N)cc1	-1.7	23.6	-83.7%	?	1.9%
Cc1ccc(C(=O)Nc2ccc(S(=O)(=O)NCc3ccco3)cc2)cc1	37.6*	36.5*	12.9%	·	9.6%
Cc1ccccc1OCC(=O)Nc1cc(Cl)ccc1Oc1ccccc1	-3.9	-10.8	5.22µM*	?	-2.0%
Cc1ccc(SC[C@H](c2ccccc2)N2CCN(CCc3ccccc3)CCC2=O)cc1	33.3*	58.5*	?	?	5.3%
O=C(Nc1ccc(F)cc1)N(Cc1cccs1)Cc1cc2cc3c(cc2[nH]c1=O)OCO3	-2.1	-9.1	41.3%	?	5.7%
CC(=O)c1cccc(NC(=O)CSc2nnc(C(C)N(C)C)n2Cc2ccccc2)c1 (stereo not drawn)	-3.0	-21.6	?	?	-2.1%
C/C(N)=C(/C#N)C(=O)COC(=O)c1cc2c(s1)CCC(C)C2 (stereo not drawn)	67.7*	93.2*	71.5%	44.4%	9.1%
COC(=O)c1ccc(NC(=O)c2ccccc2-c2ccccc2C(=O)O)cc1	5.1	-7.6	27.1%	-9.9%	1.0%
O=C(NCC1CCCCC1)C1(CC2CC(c3cccc(Br)c3)=NO2)CCNCC1 (stereo not drawn)	-8.1	13.9	?	-64.3%	2.3%
SMILES	CHX counter	Shiga inhibitor	Pf growth 96h	Pf growth 48h	LmPK inhibitor
COc1ccc(N(C)C(=O)c2cc3c(s2)-c2ccccc2S(=O)(=O)C3)cc1	8.0	2.8	?	2.94µM*	2.2%
N#Cc1cc2c(N)c(C(=O)Nc3ccccc3)sc2nc1N	36.4*	90.2*	43.6%	10.2%	2.7%
CC1CCN(c2ccc(-c3cccs3)nn2)CC1	2.8	-6.9	10.1%	-48.7%	?
Cc1[nH]c2ccccc2c1C(=O)C(=O)N1CCCc2ccccc21	50.1*	63.7*	10.4µM*	?	-1.6%
COc1cccc(-c2nnn(CC(C)=O)n2)c1	53.2*	+	?	i	-9.8%
CC(C)Sc1snnc1-c1ccccc1	9.0	13.1	-12.8%	-13.6%	-8.7%
CCOC(=O)CNc1nc(Cl)nc(Nc2ccc(C)cc2)n1	8.3	6.1	-3.4%	-15.4%	-3.8%
COc1ccc(N2CCN(C(=O)c3cccc(N4C(=O)C5C6C=CC(C6)C5C4=O)c3)CC2)cc1 (stereo not drawn)	1.5	-4.4	60.6%	10.4µM*	1.8%
O=C(CN1C(=O)CCS(=O)(=O)c2ccccc21)Nc1ccc(Cl)cc1	-2.3	10.9	?	15.8%	-1.7%
CC(C)(C)c1ccc(-c2nc(C#N)c(NCc3ccncc3)o2)cc1	56.7*	91.2*	·	?	2.2%
COC(=O)c1ccc(C(=O)NC(=S)Nc2ccc3nc(SC)sc3c2)cc1	10.6*	11.4	55.4%	24.5%	-2.6%
O=C(CCCCCN1C(=O)c2ccccc2C1=O)Nc1ccc2c(c1)OCCO2	18.4	46.7	·	-15.6%	2.7%
C=CCNC(=O)N1CCCC(C(=O)c2cccc(OC(C)C)c2)C1 (stereo not drawn)	25.6*	118.2*	?	48.8%	1.6%
Oc1ccc(N=Nc2n[nH]c(-c3ccc(Cl)cc3)n2)cc1	22.6*	81.6*	?	10.8%	3.4%
Clc1ccc2nc(N3CCN(c4ccccc4)CC3)sc2c1	37.1*	134.6*	·	i	-0.5%
CSCCC(NC(=O)c1ccc(Cl)cc1)C(=O)NC(C)(C)C (stereo not drawn)	-2.3	-22.5	4.2%	·	-0.5%
COc1ccc(-c2cc(C(=O)OCC(=O)c3ccc(C)c([N+](=O)[O-])c3)c3ccccc3n2)cc1	3.9	8.2	-43.0%	5.3%	1.1%
COc1ccc(CN2CCNC(=O)C2CC(=O)NCCCC2CCCC2)c(F)c1 (stereo not drawn)	18.2	19.5	15.9%	17.3%	-12.6%
COc1cccc(-n2cn[nH]c2=S)c1	5.5	-13.2	43.1%	16.5%	-4.5%
CCOC(=O)c1nc(Nc2ccc(OC)cc2)c2ccccc2n1	24.2*	47.3*	?	1.8%	6.2%
COc1ccc(CCNC(=O)COC(=O)c2ccc(N3CCCC3=O)cc2)cc1OC	1.2	-4.5	-6.5%	-20.9%	-0.9%

Source: PubChem (National Center for Advancing Translational Sciences (NCATS))
